Test [1] deals with PRMT1 (protein arginine N-methyltransferase 1). The experiment in a line: PRMT1 binders on small-molecule microarrays, primary screen, biochemical, small-molecule microarray, 635 nm fluorescence (AID 1088).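 Also: binding of Prmt1 protein to compounds spotted on small-molecule microarray slides.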 The following applies: small-molecule microarray binding, higher = more signal.
Test [2] is described as follows: yeast growth modulation, basal conditions, primary screen, YJM789 clinical isolate, OD600, 24 h (AID 1089).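 Also: growth of clinical yeast isolate S. cerevisiae YJM 789 seeded 1000 cells per well; test concentration not given here.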 The following applies: S. cerevisiae YJM789 growth, higher = more signal, called active from +8 up or from −8 down.
Test [3] can be described thus: fission yeast growth modulation, primary screen, strain 972, OD600, 24 h, no modulator (AID 1090).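 Also: basal condition with compound alone and no growth modifier present; test concentration not given here.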 Particulars: S. pombe 972 growth, higher = more signal, called active from +8 up or from −8 down.
Test [4] can be described thus: S. cerevisiae growth modulation with rapamycin, primary screen, strain BY4716, OD600, 96 h (AID 1091). Also: test concentration not given here. The following applies: higher = more signal, called active from +8 up or from −8 down.
The target of test [5] is Torsin-1A-interacting protein 2 (Homo sapiens) (UniProt Q8NFQ8). The experiment in a line: LULL1 binders on small-molecule microarray, primary screen, cell lysate, human LULL1 lysate, 635/667 nm fluorescence (AID 1092).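 Also: probe is lysate of COS7 cells overexpressing human LULL1; score merges per-feature 667 nm fluorescence with signal-to-noise.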 The following applies: hLULL1 lysate binding, 635 nm fluorescence, higher = more signal.
Test [6] is described as follows: E. coli growth modulation, two-sided OD650, primary screen, E. coli filamentation project, strain DRC41, 24 h (AID 1093).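 Also: MC1000 strain lacking acrAB efflux and sulA so SOS filamentation is blocked; test concentration not given here.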 The following applies: OD650, 24 h, higher = more signal, called active from +8 up or from −8 down.
The nature of test [7]: small-molecule microarray binders of probe aLefty2, primary screen, biochemical, biotinylated probe, 635/667 nm fluorescence (AID 1094).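 Also: score merges spot fluorescence near 667 nm with spot signal-to-noise ratio.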 Particulars: higher = more signal.
Test [8] relates to Noggin (protein binding on small-molecule microarray). Nature of the test: Noggin binders on small-molecule microarray, primary screen, biochemical, 635/667 nm fluorescence (AID 1095).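 Also: score merges 667 nm feature fluorescence with signal to noise over triplicate slides.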 Particulars: 635 nm fluorescence, higher = more signal.
The target in test [9] is Neurogenic locus notch homolog protein 3 (Homo sapiens) (UniProt Q9UM47). The experiment in a line: NOTCH3 binders on small-molecule microarray, primary screen, biochemical, 635/667 nm fluorescence (AID 1096). The following applies: NOTCH3 binding, 635 nm fluorescence, higher = more signal.
A short description of test [10]: small-molecule microarray binders of probe aEGFR, primary screen, biochemical, biotinylated probe, 635/667 nm fluorescence (AID 1097).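 Also: probe is a biotinylated anti-EGFR antibody binding compounds printed on slides; score combines fluorescence near 667 nm and signal to noise of each spot.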 The following applies: higher = more signal.
The test system of test [11] is Plasmodium falciparum Sir2 (PF13_0152, Sir2A). The experiment in a line: pfSir2 binders on small-molecule microarrays, primary screen, biochemical, small-molecule microarray, 635 nm fluorescence (AID 1098).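 Also: score merges spot fluorescence intensity with its signal-to-noise ratio.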 The following applies: small-molecule microarray binding, fluorescence 635 nm; higher = more signal.
Test [12] can be described thus: small-molecule microarray binders of probe aDKK1, primary screen, biochemical, biotinylated probe, 635/667 nm fluorescence (AID 1099).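 Also: score merges 667nm spot fluorescence with signal to noise across triplicate slides; reference of the scale not given here.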 Particulars: higher = more signal.
Test [13] can be described thus: small-molecule microarray binders of probe aCHRDL2, primary screen, biochemical, biotinylated probe, 635/667 nm fluorescence (AID 1100). The following applies: higher = more signal.
Test [14] is described as follows: splicing luciferase reporter signal modulators, primary screen, spliceosome inhibition project, cell-based, HEK293, splice +/- reporter (AID 1101).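 Also: HEK293 cells carrying a splicing-competent luciferase reporter gene; test concentration not given here.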 The following applies: luminescence, 24 h, higher = more signal, called active from +8 up or from −8 down. (In general: A reporter such as luciferase makes a cellular process visible.)
Test [15] deals with Fibroblast growth factor 10 (Homo sapiens) (UniProt O15520). Nature of the test: FGF10 binders on small-molecule microarrays, primary screen, biochemical, small-molecule microarray, 635 nm fluorescence (AID 1102). The following applies: FGF10 binding, fluorescence 635 nm, higher = more signal.
Test [16] has as its system glycogen synthase kinase-3 (GSK3A per assay name; protocol says GSK3B). The experiment in a line: GSK3 binders on small-molecule microarrays, primary screen, biochemical, small-molecule microarray, 635 nm fluorescence, GSK3A (AID 1103). Also: the record names both GSK3A and GSK3B. Particulars: small-molecule microarray binding, fluorescence 635 nm; higher = more signal.
Test [17] has as its target Epidermal growth factor receptor (Homo sapiens) (UniProt P00533). Nature of the test: EGFR binders on small-molecule microarrays, primary screen, biochemical, small-molecule microarray, 635 nm fluorescence (AID 1104).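 Also: score merges 667 nm emission intensity with spot signal to noise over triplicate slides.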 Particulars: EGFR binding, higher = more signal.
In test [18] the target is Follistatin-related protein 3 (Homo sapiens) (UniProt O95633). Nature of the test: FSTL3 binders on small-molecule microarrays, primary screen, biochemical, small-molecule microarray, 635 nm fluorescence (AID 1105).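 Also: score merges emission near 667 nm and signal to noise per printed spot across three slides.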 The following applies: FSTL3 binding, higher = more signal.
Test [19] concerns the target Dickkopf-related protein 1 (Homo sapiens) (UniProt O94907). The experiment in a line: DKK1 binders on small-molecule microarrays, primary screen, biochemical, small-molecule microarray, 635 nm fluorescence scan (AID 1106).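 Also: score merges emission near 667 nm with signal to noise over three replicate slides.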 The following applies: DKK1 binding, higher = more signal.
For test [20], the system named is Inhibin beta A chain (activin A). Nature of the test: INHBA (activin A) binders on microarrays, primary screen, biochemical, small-molecule microarray, 635 nm fluorescence scan (AID 1107).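 Also: mouse activin A protein probed at 4.33 µg/mL on printed slides; score merges bound-protein fluorescence near 667 nm with spot signal-to-noise.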 The following applies: small-molecule microarray binding, higher = more signal.

For five molecules, composite z-score and z-score results are on record in PubChem BioAssay.

SMILES strings stand for the structures. Activity calls are given as the source filed them.

Chain of Fibroblast growth factor 10 (Homo sapiens) (O15520 whole entry, looked up): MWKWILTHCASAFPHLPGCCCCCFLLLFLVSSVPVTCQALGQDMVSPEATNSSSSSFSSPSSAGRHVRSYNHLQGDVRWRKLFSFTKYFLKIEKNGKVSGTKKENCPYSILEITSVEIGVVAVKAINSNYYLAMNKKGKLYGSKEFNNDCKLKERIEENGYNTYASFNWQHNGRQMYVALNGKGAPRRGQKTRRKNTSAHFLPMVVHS
Chain of Torsin-1A-interacting protein 2 (Homo sapiens) (Q8NFQ8 whole entry, looked up): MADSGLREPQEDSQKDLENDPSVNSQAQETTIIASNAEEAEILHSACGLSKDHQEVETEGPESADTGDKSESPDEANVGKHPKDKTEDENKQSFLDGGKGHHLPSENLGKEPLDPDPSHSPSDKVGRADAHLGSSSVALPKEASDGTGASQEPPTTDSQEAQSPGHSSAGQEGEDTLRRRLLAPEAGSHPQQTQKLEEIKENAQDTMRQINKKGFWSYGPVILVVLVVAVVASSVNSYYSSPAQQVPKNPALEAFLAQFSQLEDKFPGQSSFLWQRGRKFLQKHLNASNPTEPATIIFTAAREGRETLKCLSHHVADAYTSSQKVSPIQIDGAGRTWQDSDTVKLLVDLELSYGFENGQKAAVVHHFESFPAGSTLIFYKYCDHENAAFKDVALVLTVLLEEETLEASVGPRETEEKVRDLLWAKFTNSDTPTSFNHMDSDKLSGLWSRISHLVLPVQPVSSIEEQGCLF
Chain of Follistatin-related protein 3 (Homo sapiens) (O95633 whole entry, looked up): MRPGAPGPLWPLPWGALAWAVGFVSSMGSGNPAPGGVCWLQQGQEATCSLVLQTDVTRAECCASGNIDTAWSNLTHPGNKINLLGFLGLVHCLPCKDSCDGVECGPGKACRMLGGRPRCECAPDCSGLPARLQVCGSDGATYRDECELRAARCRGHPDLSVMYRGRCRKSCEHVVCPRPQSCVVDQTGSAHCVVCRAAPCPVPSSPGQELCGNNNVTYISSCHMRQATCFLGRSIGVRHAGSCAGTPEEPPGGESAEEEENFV
Chain of Dickkopf-related protein 1 (Homo sapiens) (O94907 whole entry, looked up): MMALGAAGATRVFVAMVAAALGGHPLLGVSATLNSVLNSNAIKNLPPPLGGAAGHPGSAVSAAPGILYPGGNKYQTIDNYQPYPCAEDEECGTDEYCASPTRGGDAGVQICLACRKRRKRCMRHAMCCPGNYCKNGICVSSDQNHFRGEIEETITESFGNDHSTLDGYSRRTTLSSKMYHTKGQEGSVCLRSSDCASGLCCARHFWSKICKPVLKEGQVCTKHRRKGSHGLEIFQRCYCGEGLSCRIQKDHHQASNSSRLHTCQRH
Chain of Neurogenic locus notch homolog protein 3 (Homo sapiens) (Q9UM47 whole entry, looked up): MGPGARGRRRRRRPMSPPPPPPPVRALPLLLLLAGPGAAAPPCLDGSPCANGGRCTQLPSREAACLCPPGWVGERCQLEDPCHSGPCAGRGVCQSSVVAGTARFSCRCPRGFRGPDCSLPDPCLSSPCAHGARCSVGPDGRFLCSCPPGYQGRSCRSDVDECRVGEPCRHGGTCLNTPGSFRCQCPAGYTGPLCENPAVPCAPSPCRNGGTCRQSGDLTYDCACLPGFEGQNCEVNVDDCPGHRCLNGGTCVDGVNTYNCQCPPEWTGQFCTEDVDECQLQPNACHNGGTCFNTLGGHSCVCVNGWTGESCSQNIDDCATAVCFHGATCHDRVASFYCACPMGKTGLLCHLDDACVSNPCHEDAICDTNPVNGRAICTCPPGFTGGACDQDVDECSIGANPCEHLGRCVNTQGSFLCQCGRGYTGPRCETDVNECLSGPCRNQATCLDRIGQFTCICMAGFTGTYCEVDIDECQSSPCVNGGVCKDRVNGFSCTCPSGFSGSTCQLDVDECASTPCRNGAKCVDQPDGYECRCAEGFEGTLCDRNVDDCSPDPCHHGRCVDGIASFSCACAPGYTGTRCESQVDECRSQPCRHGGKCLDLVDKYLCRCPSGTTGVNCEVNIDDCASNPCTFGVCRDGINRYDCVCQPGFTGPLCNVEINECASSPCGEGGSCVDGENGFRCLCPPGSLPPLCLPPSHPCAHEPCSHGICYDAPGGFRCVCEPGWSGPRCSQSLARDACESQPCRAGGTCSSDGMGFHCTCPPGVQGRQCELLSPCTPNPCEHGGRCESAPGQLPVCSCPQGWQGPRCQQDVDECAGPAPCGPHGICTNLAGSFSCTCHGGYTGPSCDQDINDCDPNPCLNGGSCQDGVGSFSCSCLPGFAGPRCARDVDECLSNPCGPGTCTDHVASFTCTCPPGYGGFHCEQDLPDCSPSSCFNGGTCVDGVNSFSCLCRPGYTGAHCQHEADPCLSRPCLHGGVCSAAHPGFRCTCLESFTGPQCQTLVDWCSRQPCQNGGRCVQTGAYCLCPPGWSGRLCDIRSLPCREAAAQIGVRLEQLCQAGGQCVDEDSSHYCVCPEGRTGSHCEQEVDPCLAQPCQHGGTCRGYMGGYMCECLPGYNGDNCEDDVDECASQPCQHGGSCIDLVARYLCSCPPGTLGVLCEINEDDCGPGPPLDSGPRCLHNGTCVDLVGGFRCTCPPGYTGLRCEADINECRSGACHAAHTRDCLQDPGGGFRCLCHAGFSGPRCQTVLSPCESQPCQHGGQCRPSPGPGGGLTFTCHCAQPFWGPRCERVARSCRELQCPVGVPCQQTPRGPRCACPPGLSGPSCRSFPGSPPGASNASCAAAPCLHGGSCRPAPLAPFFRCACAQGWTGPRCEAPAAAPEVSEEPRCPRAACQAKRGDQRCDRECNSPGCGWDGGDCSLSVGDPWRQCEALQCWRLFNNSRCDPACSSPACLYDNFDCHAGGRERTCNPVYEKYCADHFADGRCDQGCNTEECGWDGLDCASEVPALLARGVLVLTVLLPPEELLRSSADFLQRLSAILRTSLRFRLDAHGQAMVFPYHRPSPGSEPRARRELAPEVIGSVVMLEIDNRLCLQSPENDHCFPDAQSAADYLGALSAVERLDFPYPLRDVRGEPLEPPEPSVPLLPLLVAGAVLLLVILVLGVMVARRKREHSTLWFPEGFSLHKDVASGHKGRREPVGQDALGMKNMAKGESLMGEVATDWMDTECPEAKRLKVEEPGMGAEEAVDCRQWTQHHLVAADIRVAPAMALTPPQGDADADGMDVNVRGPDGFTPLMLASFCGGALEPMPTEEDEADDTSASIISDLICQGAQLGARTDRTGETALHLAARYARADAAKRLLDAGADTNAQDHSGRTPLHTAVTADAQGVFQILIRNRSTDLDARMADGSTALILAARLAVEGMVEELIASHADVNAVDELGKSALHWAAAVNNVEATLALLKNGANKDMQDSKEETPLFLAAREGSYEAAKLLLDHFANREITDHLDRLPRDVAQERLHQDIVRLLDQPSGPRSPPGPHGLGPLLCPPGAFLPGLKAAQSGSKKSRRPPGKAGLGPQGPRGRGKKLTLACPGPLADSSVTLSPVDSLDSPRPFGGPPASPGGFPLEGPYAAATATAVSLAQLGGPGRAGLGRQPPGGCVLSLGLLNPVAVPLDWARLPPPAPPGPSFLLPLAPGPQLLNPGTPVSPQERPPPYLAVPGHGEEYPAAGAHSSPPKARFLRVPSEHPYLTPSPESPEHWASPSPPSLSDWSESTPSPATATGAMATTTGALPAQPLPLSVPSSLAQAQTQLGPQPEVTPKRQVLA
Chain of Epidermal growth factor receptor (Homo sapiens) (P00533 whole entry, looked up): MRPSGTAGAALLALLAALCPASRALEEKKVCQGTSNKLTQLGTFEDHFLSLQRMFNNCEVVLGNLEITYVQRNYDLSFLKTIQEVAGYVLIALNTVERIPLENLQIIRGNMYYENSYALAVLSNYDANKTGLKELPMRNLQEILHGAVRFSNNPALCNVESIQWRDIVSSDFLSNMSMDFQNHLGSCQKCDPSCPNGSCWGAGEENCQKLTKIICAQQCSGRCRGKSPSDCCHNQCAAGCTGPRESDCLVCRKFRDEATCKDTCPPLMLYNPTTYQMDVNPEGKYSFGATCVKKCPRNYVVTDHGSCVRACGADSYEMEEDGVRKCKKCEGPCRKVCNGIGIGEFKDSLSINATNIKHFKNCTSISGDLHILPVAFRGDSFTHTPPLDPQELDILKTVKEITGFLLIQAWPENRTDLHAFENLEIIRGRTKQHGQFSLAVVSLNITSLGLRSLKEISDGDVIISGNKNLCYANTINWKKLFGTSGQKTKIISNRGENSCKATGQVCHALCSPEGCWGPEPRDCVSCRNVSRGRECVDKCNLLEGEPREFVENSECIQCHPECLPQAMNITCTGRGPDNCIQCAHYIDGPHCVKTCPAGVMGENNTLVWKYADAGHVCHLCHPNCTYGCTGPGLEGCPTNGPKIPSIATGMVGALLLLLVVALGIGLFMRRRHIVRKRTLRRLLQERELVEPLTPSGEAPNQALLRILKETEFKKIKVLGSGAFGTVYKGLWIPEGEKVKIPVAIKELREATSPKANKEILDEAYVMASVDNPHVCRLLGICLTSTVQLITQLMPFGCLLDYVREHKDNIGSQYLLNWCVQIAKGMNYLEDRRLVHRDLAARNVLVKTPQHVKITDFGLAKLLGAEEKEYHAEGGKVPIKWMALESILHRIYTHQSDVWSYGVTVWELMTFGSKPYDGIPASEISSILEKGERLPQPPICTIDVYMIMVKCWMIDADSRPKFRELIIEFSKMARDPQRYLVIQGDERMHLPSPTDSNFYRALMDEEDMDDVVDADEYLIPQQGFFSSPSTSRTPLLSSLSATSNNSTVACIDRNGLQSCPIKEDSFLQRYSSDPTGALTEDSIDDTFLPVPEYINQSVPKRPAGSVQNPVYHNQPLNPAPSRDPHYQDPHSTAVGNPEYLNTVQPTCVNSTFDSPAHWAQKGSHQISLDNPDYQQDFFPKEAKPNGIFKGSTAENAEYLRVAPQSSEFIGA

On to `COCCOC(=O)N1C(=O)[C@@]2(c3cc(C#CC4(O)CCCCCC4)ccc31)[C@H](C(=O)NC[C@H](O)c1ccccc1)[C@H]1C(=O)O[C@H](c3ccccc3)[C@H](c3ccccc3)N1[C@@H]2c1ccc(O)cc1`, for which the composite z-score in test [1] was 1.48; in [5], 2.49; in test [7], -0.0289; in test [8], 0.3; in [9] it was 0.871; in test [10], -0.0703. The composite z-score in test [11] is 1.36; in test [12] it was 0.203; in test [13], 0.316; in [15] it was 0.779; in test [16], 1.29; in [17], -0.0406. The composite z-score in [18] was 0.334; in test [19], -0.0026; in test [20], 0.386. In addition, the z-score in test [2] is 0.295 (inactive); in [3], 0.956 (inactive); in test [4] it was 0.927 (inactive); in test [6], 1.43 (inactive); in [14] it was 0.209 (inactive).
For the molecule `CN(C)CCCCNC(=O)[C@H]1C[C@H]2C(=O)N[C@@H](Cc3ccccc3)C(=O)N2[C@H]1c1cccc(OCCO)c1`, the composite z-score in test [1] was 0.193; in [5] it was 0.33; in test [7] it was -0.0924; in test [8], 0.622; in test [9], 0.307; in [10], -0.0512. Also, the composite z-score was 1.2 in [11]; -0.336 in test [12]; 0.336 in [13]; -0.407 in [15]; -1.51 in test [16]; 0.0459 in test [17]. Moreover, the composite z-score in test [18] was 0.198; in [19], 0.574; in [20], -0.272. For the same molecule, the z-score in test [2] is -1.11 (inactive); in [3], 0.0737 (inactive); in [4] it was -0.247 (inactive); in test [6], 1.13 (inactive); in test [14], -1.9 (inactive).
Consider `CCOC(=O)C[C@H]1[C@H](OC(=O)c2ccc(C(=O)c3ccccc3)cc2)[C@@H](NC(=O)c2ccc3ccccc3c2)c2cc(OCCCO)ccc2N1C(=O)c1ccc2ccccc2n1`, for which the composite z-score in test [1] came out at 1.26; in test [5] it was 0.962; in [7], 0.0249; in [8], 0.836; in test [9], 1.03; in test [10] it was 0.111. The composite z-score turned out to be 0.608 in test [11]; 0.124 in test [12]; 0.0404 in [13]; 0.388 in [15]; 0.712 in test [16]; 0.598 in test [17]. For the same molecule, the values for the composite z-score in test [18], in test [19] and in test [20] were 0.624, 0.713 and 0.676, respectively. The z-score in test [2] was 0.216 (inactive); in [3], -0.629 (inactive); in [4], 0.256 (inactive); in test [6] it was 1.79 (inactive); in [14] it was -0.372 (inactive).
On to `CC(C)CNC(=O)[C@@H]1c2ccccc2C(=O)N(C2Cc3ccccc3C2)[C@H]1c1ccc(CO)cc1`, for which the composite z-score in test [1] was 0.962; in test [5], 2.59; in test [7] it was 0.159; in test [8] it was -0.646; in test [9], -0.145; in test [10], -0.311. Moreover, the composite z-score is 1.41 in test [11]; -0.0818 in test [12]; 0.435 in test [13]; -0.127 in [15]; -0.0545 in test [16]; -0.267 in test [17]. Further, the composite z-score in [18] is -0.192; in [19] it was -0.777; in test [20], 0.245. Further, the z-score in test [2] is -0.226 (inactive); in test [3] it was -0.59 (inactive); in [4], -0.434 (inactive); in [6] it was 2.01 (inactive); in [14] it was -0.179 (inactive).
With `C=CCC(OC(C)=O)[C@@H]1[C@@H](N(Cc2cc3ccccc3o2)C(=O)c2cccc3ccccc23)c2cc(OCCCO)ccc2N1C(=O)c1ccc2ccccc2c1` (stereo not given in full), the composite z-score was -0.305 in [1]; 0.583 in [5]; 0.0826 in [7]; 0.413 in test [8]; 0.222 in test [9]; -0.139 in test [10]. Besides, the composite z-score was -0.459 in [11]; 0.245 in [12]; 0.246 in test [13]; 0.0473 in [15]; -0.553 in test [16]; -0.0798 in [17]. Besides, the composite z-score was 0.182 in test [18], 0.0022 in test [19] and 0.867 in test [20]. For the same molecule, the z-score in [2] was 0.0315 (inactive); in [3] it was -0.943 (inactive); in test [4], -0.0147 (inactive); in test [6], -0.234 (inactive); in test [14] it was -1.18 (inactive).
